# Source: PubChem (National Center for Advancing Translational Sciences (NCATS))
# Marburg entry inh: qHTS for inhibitors of binding or entry into cells for Marburg Virus; Marburg virus pseudotyped entry inhibition, cell reporter; Potency, µM (top dose mostly 37.8 µM), most hits filed as inhibitors; actives 1.8% (n = 300,000); AID 540276, 2011; calls by dose curve; tested in HEK293 cells
# HCV inh: qHTS Assay for Inhibitors of Hepatitis C Virus (HCV); Huh7.5.1 HCVcc-Cre infection, luciferase reporter, 44 h; Potency, µM (doses to about 41.8 µM), actives largely listed as inhibitors; actives 3.4% (n = 340,000); active means well fitted inhibition curve with a large enough effect; inconclusive means small, poorly fitted or top-dose-only effect, or another doubt; inactive means no such curve, though single readings can be large or run the other way
#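 Whole-lifecycle infectious HCVcc-Cre system; cells 1,000/well, compound then virus (~0.5 moi) added 4 h after plating, 44 h culture. Luciferase read 15 sec following 15 min substrate incubation, room temp.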
# LASV entry inh: qHTS for Inhibitors of binding or entry into cells for Lassa Virus | Lassa virus pseudotype entry inhibition, cell reporter | Potency, µM (titrated, usually from 37.9 µM), usual class: inhibitors | actives 1.2% (n = 300,000) | AID 540256, 2011; calls by dose curve; tested in HEK293 cells; further: nearly all actives have a fitted effect of over 50% in size
# SARS PLP yeast: qHTS of Yeast-based Assay for SARS-CoV PLP; S. cerevisiae expressing SARS-CoV PLpro, growth rescue; Potency, µM (series often up to 32.9 µM), usual class: activators; AID 485353, 2010; actives 0.19% (n = 330,000); calls by dose curve; further: nearly all actives have a fitted effect of over 55% in size
# HCMV antiviral: qHTS Assay for inhibitors of the human cytomegalovirus (HCMV); activity change, negative = inhibition, % at 57.5 µM; HFF cells, HCMV-luciferase reporter, 72 h; stronger effect = lower value; actives 4.5% (n = 410,000); AID 1259415, 2018; in the data active means activity change below about -60%; inconclusive means no clear call, values can overlap the other calls; inactive means above about -39%
#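 HFF cells seeded 16 h at 37C, treated with compounds, infected with luciferase-reporter HCMV at MOI 1 PFU/cell; luciferase read at 72 h post infection, normalized to buffer-only and Salinomycin controls.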
# FMDV inh: High Throughput Screening for Foot and Mouth Disease Virus Antivirals | actives 1.2% (n = 410,000) | Potency, µM (top dose mostly 57.9 µM), hits mostly inhibitors | FMDV antiviral cell-based qHTS; calls by dose curve; tested in HEK293T cells; further: read-out not given here; nearly all actives have a fitted effect of over 45% in size
# A number is an active result; n = inactive; u = inconclusive; x = no result given; [ ] = dose if it differs, or a comment. Hits are enriched below; roughly 8% of the tested compounds scored in any of these assays.
SMILES,Marburg entry inh,HCV inh,LASV entry inh,SARS PLP yeast,HCMV antiviral,FMDV inh
COc1cc(C(C#N)N2N=C(c3ccccc3)CC2c2ccccc2)ccc1O (stereo not given),n,n,n,n,n,n
COc1cccc(C(=O)N=c2sc3c(C)ccc(OC)c3n2C)c1,x,u,x,n,n,n
O=C(c1ccccc1)C(CN1CCCCC1)c1ccccc1 (stereo not given),u,u,u,x,-68,28µM
O=C(c1ccc(Cl)cc1)C1CCCN(Cc2cccc3ncccc23)C1 (stereo not given),x,7.94µM,x,n,n,u
Cc1ccc2cc(CN(C(=O)c3cccc(Cl)c3)c3ccccc3)c(=O)[nH]c2c1,n,x,u,x,n,u
Cc1nc(Nc2nc(CSc3ccc(Cl)cc3)cc(=O)[nH]2)nc2ccccc12,n,n,n,n,n,n
COc1cccc(-c2nc3c(c(SCC(=O)N4CCOCC4)n2)Cc2c(CO)cnc(C)c2O3)c1,x,11µM,x,n,x,n
CCN(CC)S(=O)(=O)c1cccc(C(=O)NCc2ccccc2)c1,n,n,n,n,n,n
CCOC(=O)C1(CCOC)CCN(Cc2ccncc2)CC1,n,n,u,n,n,n
COc1ccc(N2C(=O)/C(=C/c3cccs3)C(=O)NC2=S)cc1,n,n,n,n,n,25.1µM
CCCCc1c(-c2ccc(OC)cc2)ncn1CCc1ccccc1OC,x,x,x,x,-85,22µM
O=C(Nc1ccc(Oc2ccccc2)cc1)c1csc(COCCO)n1,x,x,x,x,-81,n
COc1ccc(OC)c(CCNC(=O)CN2C(=O)COc3ccc(S(=O)(=O)N4CCCCCC4)cc32)c1,u,x,n,x,n,n
O=C(c1cnn(-c2nccc(-c3ccco3)n2)c1C1CC1)N1CCCCC1c1cccnc1 (stereo not given),x,x,x,x,x,n
COc1ccc(-n2cccc2/C=C/[N+](=O)[O-])cc1,u,u,u,n,-102,28µM
O=C(CCS(=O)(=O)c1ccc(Br)cc1)N1CCN(c2ccc(Cl)cc2)CC1,u,n,n,n,-78.7,u
NC(=S)N=Nc1c(O)n(Cc2ccccc2)c2ccccc12,n,u,n,n,u,n
Fc1ccccc1-c1noc2nc(Oc3cccc(N4CCOCC4)c3)ccc12,x,x,x,x,n,x
CC(C)CC(=O)Nc1ccc2c(c1)oc1ccccc12,u,22.4µM,u,n,n,n
Cc1ccc(-n2nnc(-c3nsc(NC(=O)c4ccc(C)c(C)c4)n3)c2C)cc1,x,x,u,x,n,n
CCc1ccc(NC(=O)CSc2nc3ccccc3c(=O)n2CCCC(=O)NCCCN2CCOCC2)cc1,u,11µM,u,n,n,n
CCOC(=O)c1c2n(c3ccc(O)cc13)CCCCC2,u,u,n,n,n,u
COc1cc(=O)n2c(c1C(=O)N(C)Cc1ccsc1)CCN(Cc1c(C)nn(C)c1Cl)CC2,x,x,x,x,x,n
O=C(N/N=C/C(Br)=C\c1ccccc1)c1ccc2nc[nH]c2c1,u,u,n,n,-76,n
CC(C)[C@H](NC(=O)c1ccc(Cl)cc1Cl)C(=O)N1CCC[C@H]1C(=O)NCCc1ccccc1Cl,x,x,x,x,n,x
SMILES,Marburg entry inh,HCV inh,LASV entry inh,SARS PLP yeast,HCMV antiviral,FMDV inh
CCN(CC)C(=O)c1cccc(NC(=O)c2cc(C3CC3)nc3c2cnn3C(C)C)c1,x,7.08µM,x,n,n,n
CCOCCCNC(=O)CN1C(=O)COc2ccc(S(=O)(=O)N3CCOCC3)cc21,n,n,n,n,u,n
COc1cccc(C(=O)C2CCCN(Cc3cccn3-c3ccccn3)C2)c1 (stereo not given),u,n,u,n,-63.5,n
CC(C)[C@H](NC(=O)OC(C)(C)C)c1nnc(S(=O)(=O)Cc2c(F)cccc2Cl)o1,n,u,n,n,-76,35µM
COc1ccc(OC)c(CNn2c(-c3cccc(C)c3)nc3ccccc3c2=O)c1,u,u,n,n,u,x
COc1ccc(/C=C2\SC(N)=NC2=O)cc1Br,n,n,n,n,n,n
CC(NC(=O)c1ccco1)c1nnc2n1CCN(Cc1ccc(Cl)cc1)CC2 (stereo not given),x,x,x,x,x,n
Cc1c(C(=O)Nc2nnc(C(F)(F)F)s2)oc2ccccc12,n,x,n,n,-85,n
O=C1NC(=O)N(CCc2ccc(F)cc2)C(=O)/C1=C/c1ccco1,n,n,n,n,n,n
CC[C@H](C(=O)OCCN(CC)CC)c1ccccc1,n,x,x,x,x,x
Cc1ccc(-c2csc(Nc3ccccn3)n2)cc1,2µM,n,u,n,n,n
Cc1ccc2nc(NNC(=O)c3ccc(S(=O)(=O)N4CCc5ccccc5C4)cc3)sc2c1,u,2.5µM,u,5µM,-99,u
Cc1ccc(CSc2ncc(Cl)c(C(=O)NCCc3ccc(S(N)(=O)=O)cc3)n2)cc1,n,x,n,x,n,u
Cc1ccc(S(=O)(=O)NC2c3cccc4cccc(c34)C2Sc2n[nH]c(N)n2)cc1 (stereo not given),u,u,n,u,n,n
CCC(=O)N1CCc2cc(S(=O)(=O)N3CCc4ccccc43)ccc21,n,n,n,n,n,n
